Where “and” joins values, the source holds several entries; their conditions need not be identical. Equal values may be shown once. Results filed as inconclusive are left out. The source holds several records for some structures; these can differ, active in one and inactive in another. Values without a mark were called inactive. Calls of active or inactive are those of the source. Calls come from the whole dose curve; as a rule, active = well fitted inhibition curve with a large enough effect; inconclusive = small, poorly fitted or top-dose-only effect; inactive = flat fitted curve, though single readings scatter.
Legend:
SC27B = test: qHTS profiling for inhibitors of Plasmodium falciparum proliferation (AID 504749);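 note: 0% = DMSO vehicle and full inhibition = artemisinin control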; details: P. falciparum in erythrocytes, SYBR Green DNA, 72 h; series mostly up to 28.7 µM
Summary of the method: (§1)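 In a 72 h erythrocytic culture (37 C, humidified, 5% CO2) at 2.5% hematocrit and 0.3% starting parasitemia, compounds were tested; SYBR Green I in detergent lysis buffer stained parasite DNA overnight.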

TAB109 = test: as above; details: P. falciparum in erythrocytes, SYBR Green DNA, 72 h; series mostly up to 28.7 µM
Summary of the method: as §1

TAB113 = test: as above; details: P. falciparum in erythrocytes, SYBR Green DNA, 72 h; series mostly up to 28.7 µM
Summary of the method: as §1

TAB165 = test: as above; details: P. falciparum in erythrocytes, SYBR Green DNA, 72 h; series mostly up to 28.7 µM
Summary of the method: as §1

W2 = test: as above; details: P. falciparum in erythrocytes, SYBR Green DNA, 72 h; series mostly up to 28.7 µM
Summary of the method: as §1

CRL-7250 = normal cell line; test: Cytotoxic Profiling of Annotated Libraries Using Quantitative High-Throughput Screening (AID 1296008); details: Five cell lines viability, CellTiter-Glo ATP luminescence, 48-72 h; max response: active compounds read low; note: potency is the fitted concentration of half-maximal effect; for max response: % is set by controls: 0 for no effect and ±100 for the full control effect
Summary of the method: (§2)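 Cytotoxicity was measured as CellTiter-Glo ATP luminescence, read after 10 min at room temperature. Compound treatment of the cells lasted 48 or 72 hr at 37 degrees Celsius in a qHTS format.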

HEK293 = test: as above; details: Five cell lines viability, CellTiter-Glo ATP luminescence, 48-72 h; max response: active compounds read low
Summary of the method: as §2

HaCat = test: as above; details: Five cell lines viability, CellTiter-Glo ATP luminescence, 48-72 h; max response: active compounds read low
Summary of the method: as §2

KB-3-1 = test: as above; details: Five cell lines viability, CellTiter-Glo ATP luminescence, 48-72 h; max response: active compounds read low
Summary of the method: as §2

NIH3T3 = test: as above; details: Five cell lines viability, CellTiter-Glo ATP luminescence, 48-72 h; max response: active compounds read low
Summary of the method: as §2
Note: nearly all actives have a fitted effect of over 60% in size.

`O=C(O)c1cc(-c2ccccc2)nc2ccccc12` was tested, and the Potency (SC27B) was “inactive”, the outcome (TAB109) was “inactive” and the Potency (TAB113) was “inactive”. The Potency (TAB165) was “inactive”, the Potency (W2) was “inactive” and the max response (CRL-7250) was -0.325% and 3.3% and 1.79%. The max response (HEK293) was -6.89%, the outcome (HEK293) was “inactive” and the max response (HaCat) was -15.6%. For the same molecule, the outcome (HaCat) was “inactive”, the max response (KB-3-1) was -3.95% and -19% and 4.62% and the max response (NIH3T3) was 0.25% and -0.385%. For the same molecule, the outcome (NIH3T3) was “inactive”.
With `CC[C@]1(O)C[C@@H]2CN(CCc3c([nH]c4ccccc34)[C@@](C(=O)OC)(c3cc4c(cc3OC)N(C)[C@H]3[C@@](O)(C(=O)OC)[C@H](OC(C)=O)[C@]5(CC)C=CCN6CC[C@]43[C@@H]65)C2)C1` the Potency (CRL-7250) was 0.266 µM (active), the Potency (HEK293) was 66.8 nM (active) and 84.1 nM (active) and 46.1 nM (active) and the max response (HaCat) was 0.756%. For the same molecule, the outcome (HaCat) was “inactive”, the Potency (KB-3-1) was 2.91 µM (active) and 18.4 nM (active) and the Potency (NIH3T3) was 0.335 µM (active).
With `CC(C)(C)Cn1c(N)nc2ccc(-c3[nH]c(C(C)(C)C)nc3-c3ccc(F)cc3)nc21` the max response (CRL-7250) was -25.6% and -19.9%, the Potency (HEK293) was 11.6 µM (active) and the Potency (HaCat) was 5.9 µM (active) and 4.61 µM (active).
For `Clc1ccc(Cn2c(CN3CCCC3)nc3ccccc32)cc1`, the Potency (SC27B) was “inactive”, the outcome (TAB109) was “inactive” and the Potency (TAB113) was “inactive”. The Potency (TAB165) was “inactive”, the max response (CRL-7250) was -0.466% and the outcome (CRL-7250) was “inactive”. The max response (HEK293) was -18%, the max response (HaCat) was -16.9% and the outcome (HaCat) was “inactive”. For the same molecule, the max response (KB-3-1) was 4.33% and 5.03% and the max response (NIH3T3) was 3.2% and 1.49%.
`COc1cc2ncnc(-n3nc(-c4ccccn4)nc3N)c2cc1OC` was tested, and the Potency (CRL-7250) was 3.55 µM (active), the max response (CRL-7250) was -12.8% and the outcome (HEK293) was “inactive”. The Potency (HaCat) was 3.17 µM (active), the outcome (HaCat) was “inactive” and the outcome (KB-3-1) was “inactive”. For the same molecule, the max response (NIH3T3) was 0.54% and -22.1%.
With `CC(=O)CCCCn1c(=O)c2c(ncn2C)n(C)c1=O` the Potency (SC27B) was “inactive”, the outcome (TAB109) was “inactive” and the Potency (TAB113) was “inactive”. The Potency (TAB165) was “inactive”, the Potency (W2) was “inactive” and the max response (CRL-7250) was -2.71% and -0.425%. The max response (HEK293) was -3.31%, the outcome (HEK293) was “inactive” and the max response (HaCat) was -9.06%. The outcome (HaCat) was “inactive”, the max response (KB-3-1) was -13.9% and the outcome (KB-3-1) was “inactive”. For the same molecule, the max response (NIH3T3) was 4.69% and 0.479%.
For `CCOc1ccc(Nc2nc(-c3c(C)nc4ccccn34)cs2)cc1`, the Potency (CRL-7250) was 0.146 µM (active), the Potency (HEK293) was 0.0461 µM (active) and the max response (HaCat) was 3.42%. The outcome (HaCat) was “inactive”, the Potency (KB-3-1) was 33.2 nM (active) and 32.6 nM (active) and the Potency (NIH3T3) was 5.3 nM (active) and 73.1 nM (active).
`O=c1cc(-c2ccccc2)oc2cc(O)cc(O)c12` was tested, and the max response (CRL-7250) was -20.5% and the Potency (HEK293) was 8.33 µM (active).
With `CC(C)[C@H](CO)Nc1nc(Nc2ccc(C(=O)O)c(Cl)c2)c2ncn(C(C)C)c2n1` the outcome (CRL-7250) was “inactive”, the max response (HEK293) was 1.29% and the max response (HaCat) was 4.58%. For the same molecule, the outcome (HaCat) was “inactive”, the outcome (KB-3-1) was “inactive” and the max response (NIH3T3) was -1.87%. For the same molecule, the outcome (NIH3T3) was “inactive”.
`COc1ccc(C2CC(c3ccccc3)=NN2c2ccc(S(N)(=O)=O)cc2)cc1` (centres undefined) was tested, and the Potency (CRL-7250) was 10.5 µM (active), the max response (CRL-7250) was -2.01% and the max response (HaCat) was 3.54% and 1.7%. The max response (KB-3-1) was -15.8% and the max response (NIH3T3) was -14.6% and -17.5%.
In the case of `CS(=O)c1ccc(-c2nc(-c3ccc(F)cc3)c(-c3ccncc3)[nH]2)cc1` (centres undefined), the Potency (CRL-7250) is reported as 19.1 µM (active), the outcome (CRL-7250) is reported as “inactive” and the Potency (HEK293) is reported as 8.55 µM (active). For the same molecule, the outcome (HEK293) was “inactive”, the max response (HaCat) was 2.48% and the outcome (KB-3-1) was “inactive”. The max response (NIH3T3) was 3.16% and 3.83%.
`COc1ccc2c(Oc3ccc(NC(=O)c4c(C)n(CC(C)(C)O)n(-c5ccccc5)c4=O)nc3)ccnc2c1` was tested, and the Potency (CRL-7250) was 18.4 µM (active), the max response (CRL-7250) was -5.8% and the max response (HEK293) was 3.25%. For the same molecule, the Potency (HaCat) was 11.6 µM (active), the max response (HaCat) was -3.13% and the max response (KB-3-1) was 3.31%. For the same molecule, the Potency (NIH3T3) was 3.66 µM (active).
In the case of `O=C(NC1CCOCC1)c1ccc(-c2cc(-c3cn[nH]c3-c3ccccn3)ccn2)cc1`, the max response (CRL-7250) is reported as -5.17%, the outcome (CRL-7250) is reported as “inactive” and the max response (HEK293) is reported as -15.5%. The max response (HaCat) was 2.12%, the outcome (HaCat) was “inactive” and the max response (KB-3-1) was -6.4% and 1.2%.
In the case of `O=C(Nc1ccccc1-c1cn2c(CN3CCNCC3)csc2n1)c1cnc2ccccc2n1`, the Potency (CRL-7250) is reported as 26.4 µM (active), the Potency (HEK293) is reported as 23.5 µM (active) and the max response (HaCat) is reported as 4.92%. For the same molecule, the outcome (HaCat) was “inactive” and the Potency (NIH3T3) was 29.6 µM (active).
For `COc1ccccc1N1CCN(CCCNc2cc(=O)n(C)c(=O)n2C)CC1`, the Potency (SC27B) was “inactive”, the outcome (TAB109) was “inactive” and the Potency (TAB113) was “inactive”. For the same molecule, the Potency (TAB165) was “inactive”, the Potency (W2) was “inactive” and the max response (CRL-7250) was -0.41%. For the same molecule, the outcome (CRL-7250) was “inactive”, the outcome (HEK293) was “inactive” and the outcome (HaCat) was “inactive”. The max response (KB-3-1) was 10% and -5.34% and -7.87% and the outcome (NIH3T3) was “inactive”.
For `NC(=O)c1ccc2nc(-c3ccc(Oc4ccc(Cl)cc4)cc3)[nH]c2c1`, the max response (CRL-7250) was -25.5%, the outcome (CRL-7250) was “inactive” and the max response (HaCat) was -0.499%. For the same molecule, the outcome (HaCat) was “inactive” and the max response (NIH3T3) was -2.72% and -4.33%.

— PubChem BioAssay (NCATS)
